B2AR ag = activates human beta-2 adrenergic receptor causing internalization; Am2.2-beta2AR cells, FAP receptor internalization, flow cytometry; AID 504454; response, % (concentration not given with the values); 0.43% of 340,000 active;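 active = response above a set limit, near 3 SD of response in nonfluorescent compounds, cut at about 42% in these data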
Exocytosis inh = lytic granule exocytosis inhibition; TALL-104 LAMP-1 surface exposure, flow cytometry; cells stimulated with thapsigargin and PMA; 0.66% of 360,000 active; inhibition, % at 10 µM;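 active = inhibition above about 55%, limit read from the data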
NTR1 ag = NTR1 (human) agonism | activation, % at 20 µM | 0.17% of 330,000 active | AID 493036 | NTR1-U2OS beta-arrestin-GFP spot imaging, agonist mode;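 active = activation at or above 40% of the spot to cytoplasm intensity ratio, with at least 20 cells analyzed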;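 note: 0% = DMSO without peptide and 100% = 100 nM NTR1 peptide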
ABHD5 PLIN5 PPI = blocks binding of human ABHD5 to perilipin-5; Q00G26+Q8WTS1; Split G. princeps luciferase complementation, luminescence, 4 h; inhibition, % at 4 µM; 0.78% of 360,000 active; AID 602281;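 active = inhibition above the mean inhibition across every tested compound plus 3 SD, cut at about 22% in these data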;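 note: 0% = DMSO only wells and the 100% control is not disclosed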
m5-HT2A agonist = agonists of mouse serotonin 5-HT2A receptor (HTR2A); P35363; CHO-K1 mHTR2A beta-arrestin complementation, luminescence; percent of 30 µM serotonin response; activation, % at 7.6 µM; 0.66% of 360,000 active;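 active = activation above a run cutoff, the mean activation of all tested compounds plus 3 SD, cut at about 14% in these data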;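 note: 0% = plate median of compound wells and 100% = 30 µM serotonin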
Target sequence (P35363 whole entry, looked up): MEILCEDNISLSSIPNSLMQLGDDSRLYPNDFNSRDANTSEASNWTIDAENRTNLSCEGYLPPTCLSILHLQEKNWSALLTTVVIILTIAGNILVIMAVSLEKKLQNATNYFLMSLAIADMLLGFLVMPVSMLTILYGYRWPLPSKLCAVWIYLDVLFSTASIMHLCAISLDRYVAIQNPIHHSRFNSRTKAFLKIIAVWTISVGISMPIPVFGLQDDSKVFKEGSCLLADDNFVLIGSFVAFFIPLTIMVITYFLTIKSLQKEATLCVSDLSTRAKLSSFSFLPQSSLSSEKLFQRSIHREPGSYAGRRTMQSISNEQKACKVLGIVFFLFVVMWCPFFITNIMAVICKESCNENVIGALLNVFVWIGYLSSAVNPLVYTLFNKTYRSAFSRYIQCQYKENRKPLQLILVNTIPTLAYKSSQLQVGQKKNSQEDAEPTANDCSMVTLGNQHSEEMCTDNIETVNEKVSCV
B2AR ag CP1 = human beta-2 adrenergic receptor agonism, cherry pick. AID 540358. percent response (surface receptor), % at 10 µM. shares compounds with B2AR ag. 25% of 1,100 active. Am2.2-beta2AR cells, FAP surface receptor, flow cytometry; active compounds read low;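 active = surface receptor percent response at or below 58%, roughly 3 SD from nonfluorescent compounds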
FAP fluor counter = flagged in Am2.2 fluorescence counterscreen for beta-2AR agonists | shares compounds with B2AR ag | Am2.2 cells, FAP fluorogen flow cytometry; active compounds read low | calls only at 10 µM | 1,100 tested, under 10 active | AID 588765;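 active = percent response below a set limit in fluorescence channel 1 and below 50% in channel 8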
Numbers without * were called inactive; i = inactive; ? = inconclusive; · = not tested or not shown. In the library only some 2.3% were active in any assay of this set; here they are far more common.

SMILES	B2AR ag	Exocytosis inh	NTR1 ag	ABHD5 PLIN5 PPI	m5-HT2A agonist	B2AR ag CP1	FAP fluor counter
Cc1noc(NS(=O)(=O)c2ccc(NC(=O)C34CC5CC(C3)CC(n3cnc(Cl)n3)(C5)C4)cc2)c1C	74*	-7	0	-2	-1	84	i
Cc1ccc(-c2nc(S(=O)(=O)c3ccc(F)cc3)c(SCC(=O)NCC3CCCO3)o2)cc1 (stereo not drawn)	-8	2	-1	-3	-1	·	·
CCOC(=O)c1c[nH]c(=S)n(-c2ccccc2)c1=O	-2	-5	0	0	2	·	·
COc1cccc(NC(=O)CN(C)C(=O)CCNS(=O)(=O)c2ccc(C)cc2)c1	-1	-2	3	0	10	·	·
Cc1ccc(-c2nc3cccnc3o2)cc1NC(=O)COc1ccc(Cl)cc1C	-13	-6	6	2	0	·	·
CSCC[C@H](N)C(=O)NCC1CCC(C(=O)Nc2ccc3c(c2)OCO3)CC1 (stereo partly drawn)	1	-4	0	7	-2	·	·
O=C(CSCc1ccc(Cl)cc1Cl)Nc1nccs1	54*	0	0	1	7	94	i
O=C(Nc1ccc2c(c1)OCCO2)C(c1cc2ccccc2o1)N1CCN(C/C=C/c2ccccc2)CC1 (stereo not drawn)	·	8	·	13	-6	·	·
CCC1CCCCN1S(=O)(=O)c1ccc(NC(=O)c2ccncc2)cc1 (stereo not drawn)	1	-2	1	3	3	·	·
CCC(NC(=O)c1cc(COc2cncc(Cl)c2)on1)c1ccc(C)cc1 (stereo not drawn)	-1	-2	3	3	3	88	i
CC(C)=C(NC(=O)c1ccccc1)C(=O)Nc1cccc(C)c1	5	1	1	-3	3	·	·
COc1ncnc2c1ncn2CCCN1CCN(c2ccccn2)CC1	·	-3	·	1	10	·	·
CC1(C)CC(Cc2cccc(C(F)(F)F)c2)N(C(=O)OC(C)(C)C)C1 (stereo not drawn)	·	3	·	0	2	111	i
COc1ccc(-c2ccc(C(=O)Nc3ccc(Cl)cc3)c3occc23)c(C)c1	·	?	·	-15	-2	·	·
Cc1ccc(C(=O)Nc2nc(C(N)Cc3ccc(C(F)(F)F)cc3)cs2)cc1 (stereo not drawn)	·	?	·	-16	1	·	·
O=c1[nH]c2ccccc2cc1CN(Cc1cccnc1)S(=O)(=O)c1ccc([N+](=O)[O-])cc1	-18	3	3	1	-6	151	i
Cc1cc(C(=O)Cn2cnc3cc(F)ccc3c2=O)c(C)n1C1CC1	-4	-2	1	-5	6	·	·
CCCN1C(=O)/C(=C/c2cc(C)n(C)c2C)SC1=Nc1ccc(OCC)cc1	-1	2	11	-2	1	·	·
O=c1nc(-c2ccccc2)c2ccccc2[nH]1	60*	-2	-1	0	1	113	i
Cc1cccc(Nc2nnc(-c3ccc(C(=O)N4C[C@H]5C[C@H](C4)c4cccc(=O)n4C5)cc3)c3ccccc23)c1	85*	4	2	14	5	16*	i
COC(=O)c1ccccc1S(=O)(=O)N(Cc1ccco1)Cc1cc2cc(OC)ccc2[nH]c1=O	6	-2	1	18	5	·	·
O=C(Nc1nc(-c2cccs2)c(-c2cccs2)s1)C1CCCC1	-1	-6	·	-9	-5	·	·
CCc1nnc(NC(=O)c2nc(Cl)ccc2Cl)s1	-8	-2	1	2	3	·	·
CCOC(=O)C1CCCN(Cc2cccc(Oc3ccccc3)c2)C1 (stereo not drawn)	-1	2	0	-1	-3	·	·
CC1CCN(C(C(=O)Nc2ccc3c(c2)OCO3)c2ccccc2)CC1 (stereo not drawn)	-1	-6	7	5	-3	97	i
SMILES	B2AR ag	Exocytosis inh	NTR1 ag	ABHD5 PLIN5 PPI	m5-HT2A agonist	B2AR ag CP1	FAP fluor counter
COc1ccc(CNCCC(c2ccc(OC(C)C)cc2)c2ccccc2OC)cc1 (stereo not drawn)	28	25	24	-8	-3	78	i
Cn1c(SCC(=O)N/N=C/C=C/c2ccco2)nc2ccccc21	-12	1	0	9	-2	98	i
CCOc1ccc(S(=O)(=O)N2CCCC(C(=O)NC3CC3)C2)cc1Cl (stereo not drawn)	-12	10	-1	7	3	·	·
O=S(=O)(c1ccccc1)N1CCN(C(=S)Nc2ccccc2)CC1	-3	3	-1	-2	0	·	·
Cc1cccc(NC(=S)NC2CCCC2)n1	-8	-4	0	-12	-3	·	·
CC(=O)c1cccc(NC(=O)c2cccc(N3C(=O)c4ccccc4C3=O)c2)c1	7	-1	0	5	1	100	i
COc1ccc2nc(NC(=O)CSc3nnc(N)s3)sc2c1	75*	-3	-2	-5	-1	78	i
COc1cccc(/C=N/NC(=O)c2ccc3nc[nH]c3c2)c1O	-4	6	0	-2	-2	·	·
Cc1ccc(NC(=O)CSc2ncccn2)cc1S(=O)(=O)N1CCOCC1	3	-3	0	-1	4	·	·
O=C1CN2NC(=S)N(c3ccccc3)C2=CN1c1ccc(Cl)cc1	13	-3	0	-1	0	·	·
COc1ccccc1C1(CC(=O)N2CCCCC2)CCOC(C(C)C)C1 (stereo not drawn)	-1	-1	1	2	1	·	·
COc1ccc(CN(C)Cc2c(O)ccc3cc(Br)ccc23)cc1OC	43*	9	6	12	2	104	i
CCCOc1cccc(C2C(C(=O)c3ccc(C)o3)=C(O)C(=O)N2c2nc(C)c(C(C)=O)s2)c1 (stereo not drawn)	-2	2	0	-15	2	·	·
CN(C(=O)c1ccc(NC(=O)Cc2cccc(NC(=O)C3CCN(C(=O)C4CCCCC4)CC3)c2)cc1)C1CC1	-4	-5	·	3	0	115	i
CN(C)CCCN(C(=O)c1ccc([N+](=O)[O-])s1)c1nc2cc3c(cc2s1)OCCO3	42*	6	-1	-2	-3	84	i
COc1ccc(CCNC(=O)C2CCN(c3nccc(C)n3)CC2)cc1	-3	-6	0	-6	2	·	·
COc1cccc(NC2c3ccccc3C(=O)N2Cc2ccco2)c1 (stereo not drawn)	69*	-1	1	3	-1	104	i
O=C(c1cc(COc2ccc(F)cc2Cl)on1)N1CC2C[C@@H]3CC1C[C@H](C2)C3	87*	-1	12	-7	-2	23*	i
CCc1nn(CC(=O)N2CCCCCC2)c(=O)c2cc3ccccc3n12	-12	-4	1	9	8	·	·
O=C(Nc1ccc(OC(F)F)cc1)c1cc(S(=O)(=O)N2CCOCC2)ccc1N1CCCC1	1	1	·	-2	-2	·	·

Screens: PubChem BioAssay, several laboratories
